In PubChem BioAssay AID504339 (National Center for Advancing Translational Sciences (NCATS), 2011):
Out of some 390,000 compounds screened, about 17,000 (4.4%) were called active. Inconclusive results (about 8%) are left out. Calls follow the shape of the dose curve; as a rule, active = well fitted inhibition curve with a large enough effect; inconclusive = small, poorly fitted or top-dose-only effect; inactive = no such curve, though single readings can be large or run the other way. The entries come from a sample that favours actives as a whole.

Target: Lysine-specific demethylase 4A (Homo sapiens) (UniProt O75164)
Sequence (O75164 whole entry, looked up, the tested form may be a part): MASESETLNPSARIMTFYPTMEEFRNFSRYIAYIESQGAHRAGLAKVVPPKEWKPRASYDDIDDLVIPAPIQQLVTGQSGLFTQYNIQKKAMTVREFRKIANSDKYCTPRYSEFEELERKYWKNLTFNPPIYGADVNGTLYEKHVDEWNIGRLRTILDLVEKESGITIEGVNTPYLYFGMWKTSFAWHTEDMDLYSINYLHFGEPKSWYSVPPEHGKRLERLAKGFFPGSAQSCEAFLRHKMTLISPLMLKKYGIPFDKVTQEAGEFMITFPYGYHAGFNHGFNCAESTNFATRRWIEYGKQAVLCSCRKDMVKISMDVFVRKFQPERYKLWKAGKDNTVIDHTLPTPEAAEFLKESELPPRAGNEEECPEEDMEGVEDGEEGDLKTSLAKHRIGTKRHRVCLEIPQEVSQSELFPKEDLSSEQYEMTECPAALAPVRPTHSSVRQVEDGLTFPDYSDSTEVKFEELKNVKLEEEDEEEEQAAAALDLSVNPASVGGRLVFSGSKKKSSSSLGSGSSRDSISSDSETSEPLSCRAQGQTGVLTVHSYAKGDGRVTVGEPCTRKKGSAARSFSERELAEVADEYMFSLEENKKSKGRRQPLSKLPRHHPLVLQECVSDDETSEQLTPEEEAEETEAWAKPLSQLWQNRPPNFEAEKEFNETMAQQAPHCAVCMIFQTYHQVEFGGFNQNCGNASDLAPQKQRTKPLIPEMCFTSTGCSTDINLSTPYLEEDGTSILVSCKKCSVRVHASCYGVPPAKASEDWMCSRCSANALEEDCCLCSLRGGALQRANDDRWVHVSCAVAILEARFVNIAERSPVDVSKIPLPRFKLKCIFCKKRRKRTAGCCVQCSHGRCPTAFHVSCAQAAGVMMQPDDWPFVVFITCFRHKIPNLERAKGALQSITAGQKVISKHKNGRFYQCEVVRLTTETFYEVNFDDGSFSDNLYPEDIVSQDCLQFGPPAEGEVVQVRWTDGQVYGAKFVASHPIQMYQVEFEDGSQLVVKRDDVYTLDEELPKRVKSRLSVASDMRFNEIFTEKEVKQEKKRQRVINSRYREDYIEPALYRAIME
Assay: qHTS Assay for Inhibitors of JMJD2A-Tudor Domain; also: nearly all actives have a fitted effect of over 50% in size
Conditions: AlphaScreen JMJD2A-Tudor / H3K4me3 peptide binding; series mostly up to 114 µM; activity change, negative = inhibition: at the top concentration
% is scaled to controls: 0 for no effect and ±100 for the full control effect; potency is read from the fitted curve at half-maximal effect.

Activity change, negative = inhibition, inactive:
CCN(CCCNC(=O)c1cc(Nc2ccc(OC)cc2)nc2ccccc12)c1cccc(C)c1 -27%, COc1ccc(C2C(C#N)=C(N)Oc3cc(N)ccc32)cc1OC (stereo not drawn) -20.1%, O=C(c1ccc2c(c1)N(Cc1ccccc1F)C(=O)c1ccccc1S2(=O)=O)N1CCOCC1 -8.08%, CCOC(=O)C1(C)NC(c2ccco2)C2C(=O)N(c3ccccc3)C(=O)C21 (stereo not drawn) -18.4%, COCCn1c(SCC(=O)c2cc(C)ccc2C)nc2cc(C(=O)NC3CCCC3)ccc2c1=O -10.4%, OC(COc1ccc(CN2CCSCC2)cc1)CN1CCCCC1 (stereo not drawn) -8.63%, Cc1ccc(Cl)cc1NC(=O)CCS(=O)(=O)c1ccc(Br)s1 -32.1%, COc1cccc(Cn2c(SCc3ccc(C(=O)N4CCCCC4)cc3)nc3ccncc32)c1 -19.1%, Cc1ccc(F)cc1NC(=O)CCSc1nc(-c2ccco2)cc(C(F)(F)F)n1 -14.1%, CCOC(=O)c1ccc(NC(=O)C2CC(=O)N(c3ccc4c(c3)OCCO4)C2)cc1 (stereo not drawn) -16.7%, COc1ccc(CN2C(=O)C(NC(=O)c3cccc(C)c3)(C(F)(F)F)N=C2c2ccccc2)cc1 (stereo not drawn) -25%, CCOc1ccccc1N(CC)C(=O)c1cc2ccc3cccnc3c2[nH]1 -20.1%, COc1cc(NC(=O)COC(=O)c2ccc([N+](=O)[O-])s2)cc(OC)c1OC -28.9%, COc1cccc(CNC(=O)c2cc(=O)[nH]c3ccc(S(=O)(=O)N4CCCCC4)cc23)c1 0.683%, CCCn1c(=N)n(CC(O)COc2ccccc2OC)c2ccccc21 (stereo not drawn) -15.5%, COc1cc(Cl)c(C)cc1Nc1nnc(-n2nc(C)cc2C)c2ccccc12 -0.662%, CCc1cc2c(cc3c(=O)n(CC(=O)N4CCN(c5cc(Cl)ccc5C)CC4)ncn32)s1 4.73%, COc1ccccc1Nc1cc(C(=O)NCCCN(C)C2CCCCC2)c2ccccc2n1 -23.3%, COc1ccc(Cl)cc1NC(=O)CSc1nc(-c2cccs2)cc(C(F)(F)F)n1 -8.59%, COc1ccc(NC(=O)NC2CC3CCCC(C2)N3Cc2ccccc2)cc1 (stereo not drawn) -20.1%, CCOC(=O)c1cccc(NC(=O)c2cc(CN3CCCC3)on2)c1 -11.3%, CCC(=O)N1CCc2cc(Br)cc(S(=O)(=O)Nc3ccc(C)cc3C)c21 -6.73%, Cc1ccc2cccc(NC(=O)c3ccc(OC(C)C)cc3)c2n1 -1.99%, CN(Cc1ccccc1)S(=O)(=O)c1ccc(F)c(C(=O)Nc2cccc(Cl)c2Cl)c1 -7.03%, COc1ccc(-c2nc3ccccc3n2CCC(C)C)cc1OC 0.744%, COc1cc(NC(=O)c2nn(-c3ccc(C)cc3)c(=O)c3c2c2ccccc2n3C)cc(OC)c1OC -17%, Nn1c(SCC(=O)Nc2nccs2)nnc1-c1ccco1 -21.4%, CCc1ccc(NC(=O)c2ccc(Cn3cc([N+](=O)[O-])cn3)cc2)cc1 -12.8%, Cc1ccccc1CCNC(=O)C1CCN(c2nc3ccccc3nc2C(F)(F)F)CC1 -6.17%, COc1ccc(CCNC(=O)c2cc3cccc4c3n2CC(C)S4)c(OC)c1OC (stereo not drawn) -10.7%, Cc1ccc(C)c(N2CCN(C(=O)CCc3c(C)nc4c(c3C)c(=O)n(C)c(=O)n4C)CC2)c1 -7.41%, O=C(CN1CCCCCC1)Nc1c(Cl)cc(Cl)cc1Cl -3.93%, Cc1nc(Nc2ccc3c(c2)OCCO3)c2nnn(Cc3ccccc3Cl)c2n1 -26%, Cn1c(SCC(=O)N2CCCC2)nnc1-c1ccc2c(c1)OCO2 -0.758%, O=C(NC(=O)c1ccccc1N1CCCCC1)Nc1ccc(Br)cc1 -15.4%, Cc1oc2ncnc(N3CCOCC3)c2c1C(=O)NCCc1ccccc1 8.74%, Cc1cccc(NC(=O)CN(c2ccc(C(C)C)cc2)S(=O)(=O)c2c(C)nn(C)c2C)c1C -11.3%, COc1cc(C(=O)N2CCN(c3ccc(Nc4ccc(C)cc4)nn3)CC2)cc(OC)c1OC -20.8%, COc1cc(Cl)ccc1Nc1ncc(C(=O)N2CCN(c3ccccc3OC)CC2)c2ccccc12 11.3%, CC(C)(C)c1ccc(C(=O)NCC(c2ccc(Cl)cc2)N2CCOCC2)cc1 (stereo not drawn) -21.9%, NS(=O)(=O)c1ccc(NC(=O)C(=O)Nc2ccc3nc4n(c(=O)c3c2)CCCCC4)cc1 -3.02%, COc1ccc(/C=C/c2noc(-c3ccccc3O)n2)cc1OC -1.37%, CC1CCN(C(=O)Cn2c(=O)n(-c3ccc(Cl)cc3)c(=O)c3c4c(sc32)CCC4)CC1 -8.53%, Cc1ccc(OCCn2c(CNc3ccccc3C)nc3ccccc32)cc1 -10.9%, COc1ccc(C2Nc3ccccc3C(=O)N2Cc2ccc(Cl)cc2)cc1COc1ccc(NC(C)=O)cc1 (stereo not drawn) -10.9%, COc1cccc(NC(=O)CN2C(=O)c3ccccc3Sc3ncccc32)c1 -27.8%, CCSc1nnc2c(n1)OC(c1ccc(OCC(=O)O)cc1)Nc1ccccc1-2 (stereo not drawn) -30.4%, COc1ccc(S(=O)(=O)c2cn(C)c3cc(N4CCCCC4)c(F)cc3c2=O)cc1 -13.2%, O=S(=O)(c1ccccc1)c1nc(-c2ccc(Cl)cc2Cl)oc1N1CCCCC1 -30.6%, O=c1c2ccccc2c(-c2ccc(F)cc2)nn1-c1ccc(C(F)(F)F)cc1 28.6%

Potency, active:
CCC1CCCCN1C(=S)Nc1ccc(S(=O)(=O)Nc2ncccn2)cc1 (stereo not drawn) 100 µM, Cc1c(C)n(Cc2ccc(Cl)cc2)c2ccc(C(=O)NCCCN3CCOCC3)cc12 89.1 µM, Cc1ccc(NC(=S)Nc2ncccc2C)c(C)c1 56.2 µM, Cc1ccc2c(c1)C(c1ccccc1)N(C(=O)c1ccc(S(=O)(=O)N3CCOCC3)cc1)CC(=O)N2 (stereo not drawn) 50.1 µM, Nc1ccc(N=Nc2ccccc2Cl)c(N)n1 25.1 µM, CCn1c(=S)[nH]c2cc(S(=O)(=O)N3CCOCC3)ccc21 17.8 µM, COc1cc(/C=C2\Oc3ccc(C#Cc4ccc(O)cc4)cc3C2=O)cc(OC)c1 89.1 µM, COc1ccccc1/C=N/N1CCN(Cc2ccccc2Cl)CC1 44.7 µM, CC(=O)N1CC[n+]2c(-c3ccc([N+](=O)[O-])cc3)csc21 7.94 µM, COc1ccccc1Nc1nc(N)nc(CN(C)C2CCCCC2)n1 15.8 µM, CCCCCC(=O)NC(=S)NNC(=O)c1ccc([N+](=O)[O-])cc1 28.2 µM, O=c1cc(CO)oc(C(Nc2cccc([N+](=O)[O-])c2)c2ccccn2)c1O (stereo not drawn) 50.1 µM, CC(=O)Nc1ccc(S(=O)(=O)Nc2ccc(N3CCCCC3)cc2)cc1 20 µM
